# The entries come from a sample that favours hits as a whole.
# ALOX15B inhib = blocks human 15-lipoxygenase 2 activity | hit rate 0.56% among 110,000 | Potency, µM (top dose mostly 57.1 µM), for the others: at the highest dose activity change, negative = inhibition, hits mostly inhibitors | O15296 | purified 15hLO-2, xylenol orange hydroperoxide absorbance; also: nearly all actives have a fitted effect of over 60% in size
#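 Read-out: hydroperoxide product oxidises ferrous iron, measured as xylenol orange complex via the 573-to-405 nm absorbance ratio after 30 min. Reaction: 50 nM enzyme, 15 min compound preincubation, 45 uM arachidonic acid, 90 min RT, Hepes pH 7.5 with Triton X-100.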
# 12-hLO inh = inhibitors of human 12-lipoxygenase (ALOX12); P18054; purified 12-hLO, xylenol orange hydroperoxide absorbance; Potency, µM (series often up to 57.1 µM), inactives show at the highest dose activity change, negative = inhibition, hits mostly inhibitors; hit rate 0.12% among 150,000; also: nearly all actives have a fitted effect of over 55% in size
# Target sequence (P18054 whole entry, looked up): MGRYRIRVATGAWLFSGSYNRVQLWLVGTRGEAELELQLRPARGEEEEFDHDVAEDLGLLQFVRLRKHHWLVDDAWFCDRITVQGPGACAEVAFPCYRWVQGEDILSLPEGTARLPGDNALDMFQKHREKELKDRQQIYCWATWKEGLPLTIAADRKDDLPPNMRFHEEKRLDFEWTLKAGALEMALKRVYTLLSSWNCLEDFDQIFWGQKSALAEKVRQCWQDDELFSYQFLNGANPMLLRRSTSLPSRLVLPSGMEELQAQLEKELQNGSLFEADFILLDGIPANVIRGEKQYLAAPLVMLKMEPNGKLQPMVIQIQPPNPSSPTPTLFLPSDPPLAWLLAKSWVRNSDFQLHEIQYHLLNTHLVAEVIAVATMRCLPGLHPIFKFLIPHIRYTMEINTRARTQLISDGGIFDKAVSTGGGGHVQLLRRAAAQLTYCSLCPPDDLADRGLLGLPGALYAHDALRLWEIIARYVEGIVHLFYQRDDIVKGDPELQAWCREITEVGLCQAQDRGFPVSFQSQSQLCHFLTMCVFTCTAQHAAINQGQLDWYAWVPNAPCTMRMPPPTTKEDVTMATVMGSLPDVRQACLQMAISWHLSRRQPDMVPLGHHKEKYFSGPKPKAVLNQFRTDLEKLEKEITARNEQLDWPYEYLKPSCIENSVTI
#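 Hydroperoxide formation by human 12-lipoxygenase from 40 uM arachidonic acid was followed colorimetrically via ferric-xylenol orange complex, using the 573/405 nm absorbance ratio. Enzyme concentration was 150 nM, with 30 min reaction at room temperature.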
# * = called active by the depositor; ? = inconclusive; . = not tested or not shown; [ ] = remark or other dose. Calls follow the shape of the dose curve; as a rule, active = well fitted curve in the direction sought with a large enough effect; inconclusive = small, poorly fitted or top-dose-only effect, or another doubt; inactive = no such curve, though single readings can be large; an effect the other way counts as inactive or inconclusive. % is scaled to controls: 0 for no effect and ±100 for the full control effect; potency is read from the fitted curve at half-maximal effect.
SMILES,ALOX15B inhib,12-hLO inh
O=C(CN1C(=O)CCC1=O)Nc1ccc(Br)cc1,7%,5.6µM*
Cn1c(=Nc2ccccc2)sc2ccccc21,14%,3%
O=C(CN1CCN(CCO)CC1)Nc1ccccc1,.,-2%
COc1ccccc1-n1c(SCC(=O)Nc2ccc(C)cc2)nc(O)cc1=O,-8%,0.079µM*
CC(C)c1ccc(C(=O)NN2C(=O)C3CCCCC3C2=O)cc1 (stereo not given),.,1%
COc1ccccc1N1CCN(S(=O)(=O)c2ccc3c4c(cccc24)C(=O)N3C)CC1,7%[2.29 µM],1%
C/C(=N\NC(=S)NCCc1ccccc1)c1ccc(C#N)cc1,?,-1%
COc1ccc(CCNC(=S)NC(=O)c2ccccc2)cc1OC,13µM*,14µM*
CC(C)OC(=O)CSc1nc(N)c(C#N)c(-c2ccco2)c1C#N,?,-11%
COc1cc2cc3c4c(cc(OC)c(OC)c4c2cc1OC)CCN3C,13µM*,?
COc1ccc(N2C(=O)CC(Nc3ccc(C)cc3)C2=O)cc1 (stereo not given),3%,3%
C/C(=N\NC(=S)NCCc1ccccc1)c1ccc(C)cc1,.,14µM*
COc1ccc(CCNC(=O)C(=O)Nc2nccs2)cc1OC,3%,2%
CC(=O)N1CC[C@H]2CC(=O)CC[C@@]21C,0%[0.0915 µM],5%[0.00818 µM]
Oc1cc(O)cc(/C=C/c2ccc(O)c(O)c2)c1,4.5µM*,?
Cn1c2c(c(=O)[nH]c1=O)C(NC(=O)c1ccco1)(C(F)(F)F)C(=O)N2 (stereo not given),0%,-1%
CCOC(=O)N1CCN(C(=O)c2cc(C)no2)CC1,4%,0%
CC1=CC2=NC(=O)/C(=C\c3ccc(-c4cccc(Cl)c4)o3)C(=N)N2O1,.,0%
CCOc1cc(/C=C2/C(=O)N(c3ccccc3)N=C2C)ccc1OC(=O)c1ccco1,?,-12%
CC(OCC(O)CN(C)CCOc1ccccc1)c1ccc(Cl)cc1 (stereo not given),19%,-4%
COC(=O)c1ccc(CCc2cc(O)ccc2O)cc1,12%[11.4 µM],3.5µM*
Cc1nn(-c2ccccc2)c2[nH]c(=O)c(CNc3ccc(N4CCOCC4)cc3)cc12,16µM*,?
O=C(NC1CCN(C(=O)N2c3ccccc3Sc3ccccc32)CC1)c1ccccc1F,16µM*,?
O=C(NC(NC(=S)Nc1ccccc1)C(Cl)(Cl)Cl)c1cccc(Cl)c1 (stereo not given),25µM*,?
CN1CCc2c(sc3c2c(=O)n(-c2ccccc2)c2nnc(SCc4ccccc4)n32)C1,-17%,-7%
SMILES,ALOX15B inhib,12-hLO inh
COc1ccc(NC(=O)CSc2nc(O)cc(=O)n2-c2ccccc2OC)cc1,-1%,7.1µM*
COc1ccccc1-n1c(SCC(=O)Nc2cccc3ccccc23)nc(O)cc1=O,-13%,-17%
O=C(NCCc1ccccc1)c1noc2c1CCCCC2,-4%,-4%
CN(C)c1ccc(N2C(=O)CC(Nc3ccc(N4CCOCC4)cc3)C2=O)cc1 (stereo not given),.,-7%
COCCNC(=O)c1onc(CSc2cccc(OC)c2)c1C(=O)O,-3%,1%
CCC(C)c1ccc(O)c(N)c1 (stereo not given),?,-27%
Cc1cc(C)nc(Nc2ccc(N3CCOCC3)cc2)n1,-5%,-1%
CCc1ccc(O)c(N=Cc2ccccc2O)c1,16µM*,?
COc1cccc(CNC(=O)CCCNS(=O)(=O)c2cccs2)c1,8%,-1%
CC1=CC(C)(C)Nc2ccc(OC(=O)CN3C(=O)c4ccccc4C3=O)cc21,.,0%
O=C1S/C(=C\c2ccc(N3CCOCC3)o2)C(=O)N1Cc1ccc(F)cc1,5µM*,-18%
O=C(OCC(=O)N1CCN(C(=O)c2ccco2)CC1)c1cc(-c2ccco2)nc2ccccc12,13µM*,-19%
O=C(Cn1c(Cc2ccccc2)nc2ccccc21)NCc1ccc2c(c1)OCO2,.,-1%
CC(=O)N1CCN(c2ccc(NCc3ccc(C)s3)cc2)CC1,13µM*,11µM*
COc1ccc2c3c(cccc13)N(C)N=C2C,2.5µM*,?
Cc1cccc(Nc2nc(-c3cccs3)cs2)n1,.,18µM*
Cc1cc(C)c(NC(=S)NC(NC(=O)c2ccccc2)C(Cl)(Cl)Cl)c(C)c1 (stereo not given),.,4%
COc1ccc(/C=C2\SC(=NCc3ccccc3)NC2=O)cc1,.,-20%

# Compound activity from PubChem BioAssay.
